The nature of experiment [1]: compound effects on differentiated 3T3-L1 adipocyte viability – cell-based, 3T3-L1 adipocytes, calcein-AM fluorescence, 48 h, basal, profiling panel (AID 1163). The conditions noted are these: 3T3-L1 adipocytes viability, higher = more signal.
Experiment [2] in a line: compound effects on hepatocellular carcinoma cell viability – HepG2, calcein-AM fluorescence, 48 h, basal, profiling panel (AID 1164). The conditions noted are these: higher = more signal.
The nature of experiment [3]: compound effects on multiple myeloma cell viability – MM1S, calcein-AM fluorescence, 48 h, basal, profiling panel (AID 1165). The conditions noted are these: higher = more signal.
The nature of experiment [4]: calcein-AM signal in unstimulated myeloma cells – cell-based, calcein-AM fluorescence, 48 h, PK04 Diversity Set, profiling panel (AID 1166).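 Also: cells grown under basal conditions without added stimulus.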 Conditions: RPMI8226 myeloma viability, higher = more signal.
Experiment [5] in a line: JC-1 mitochondrial signal, unstimulated HepG2 cells – cell-based, JC-1 fluorescence, 24 h, 100 nL compound, profiling panel (AID 1167). The conditions noted are these: HepG2 mitochondrial potential, higher = more signal.
Experiment [6] can be described thus: JC-1 mitochondrial signal, unstimulated adipocytes – cell-based, JC-1 fluorescence, 3T3-L1 adipocytes, 24 h, 100 nL compound, profiling panel (AID 1168). The conditions noted are these: JC-1 mitochondrial fluorescence, higher = more signal, called active from +8 up or from −8 down.
Experiment [7] can be described thus: JC-1 mitochondrial signal, unstimulated myeloma cells – cell-based, JC-1 fluorescence, RPMI8226, 24 h, 100 nL compound, profiling panel (AID 1169). The conditions noted are these: JC-1 mitochondrial potential fluorescence, higher = more signal.
Experiment [8] can be described thus: JC-1 mitochondrial signal, unstimulated MM1S myeloma – cell-based, JC-1 fluorescence, 24 h, 100 nL compound, profiling panel (AID 1170). Conditions: MM1S mitochondrial potential, higher = more signal.
Experiment [9] can be described thus: resazurin metabolic signal in A549 cells – cell-based, resazurin fluorescence, 24 h, PK04 Diversity Set, profiling panel (AID 1171). Conditions: A549 viability, higher = more signal, called active from +8 up or from −8 down.
The nature of experiment [10]: resazurin metabolic signal in HepG2 cells – cell-based, resazurin fluorescence, 24 h, PK04 Diversity Set, profiling panel (AID 1172). The conditions noted are these: HepG2 viability, higher = more signal.
Experiment [11] can be described thus: budding yeast growth changes without added modifier – OD600, strain BY4716, 24 h, basal condition, primary screen (AID 1173). The conditions noted are these: S. cerevisiae BY4716 growth, OD600, 24 h; higher = more signal, called active from +8 up or from −8 down.
Experiment [12] is described as follows: viability profiling in MM1S myeloma cells – cell-based, resazurin fluorescence, basal, 24 h, PK04 Diversity Set, profiling panel (AID 1174). Conditions: higher = more signal, called active from +8 up or from −8 down.
Experiment [13] deals with Dihydroorotate dehydrogenase (quinone), mitochondrial (Plasmodium falciparum (isolate 3D7)) (UniProt Q08210). The experiment is described as follows: inhibition of P. falciparum DHODH – biochemical, C-terminal His tag, absorbance 600 nm, primary screen (AID 1175).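 Also: recombinant parasite enzyme with a five histidine tag at its C terminus.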 Conditions: PfDHODH enzyme, DCIP absorbance 600 nm; higher = more signal, called active from +8 up or from −8 down.
Sequence of Dihydroorotate dehydrogenase (quinone), mitochondrial (Plasmodium falciparum (isolate 3D7)) (Q08210 whole entry, looked up): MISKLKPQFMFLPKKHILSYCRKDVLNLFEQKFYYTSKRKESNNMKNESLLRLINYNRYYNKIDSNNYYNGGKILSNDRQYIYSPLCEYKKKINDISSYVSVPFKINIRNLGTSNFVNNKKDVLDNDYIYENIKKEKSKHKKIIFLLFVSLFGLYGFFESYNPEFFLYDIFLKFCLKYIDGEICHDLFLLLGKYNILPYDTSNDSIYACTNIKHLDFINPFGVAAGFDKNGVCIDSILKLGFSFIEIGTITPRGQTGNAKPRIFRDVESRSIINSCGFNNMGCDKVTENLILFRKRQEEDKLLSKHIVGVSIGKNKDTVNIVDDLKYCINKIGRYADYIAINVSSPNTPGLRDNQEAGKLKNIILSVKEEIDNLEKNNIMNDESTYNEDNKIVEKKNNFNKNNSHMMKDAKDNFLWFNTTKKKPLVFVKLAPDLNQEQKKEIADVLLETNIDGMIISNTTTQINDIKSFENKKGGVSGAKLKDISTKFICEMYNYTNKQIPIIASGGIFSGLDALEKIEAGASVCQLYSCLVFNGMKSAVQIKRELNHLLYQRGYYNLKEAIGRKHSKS

The nature of experiment [14]: growth modulation of vineyard yeast isolate – strain RM11-1a, OD600, basal, 24 h, primary screen (AID 1177).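 Also: cultures grown under basal conditions with no added stressor.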 Conditions: S. cerevisiae RM11-1a growth, OD600, 24 h; higher = more signal, called active from +8 up or from −8 down.
The nature of experiment [15]: growth of efflux-deficient E. coli DRC39 – strain DRC39, OD650, 24 h, E. coli filamentation inducers, primary screen (AID 1178).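 Also: growth measured as culture turbidity by optical density at 650 nm.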 The conditions noted are these: E. coli DRC39 acrAB, higher = more signal, called active from +8 up or from −8 down.
A short description of experiment [16]: growth of efflux-deficient E. coli DRC39 – strain DRC39, OD650, 48 h, E. coli filamentation inducers, primary screen (AID 1179).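 Also: screen aims at cell division blockers that make cells filament.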 Conditions: E. coli DRC39 delta-acrAB growth, higher = more signal, called active from +8 up or from −8 down.
Experiment [17] can be described thus: viability profiling in RPMI8226 myeloma cells – cell-based, resazurin fluorescence, basal, 24 h, PK04 Diversity Set, profiling panel (AID 1180).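 Also: RPMI8826 multiple myeloma cell line at 5000 cells per well.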 Conditions: higher = more signal.
Experiment [18] has as its target E3 ubiquitin-protein ligase XIAP (Homo sapiens) (UniProt P98170). The experiment is described as follows: small molecules binding XIAP protein – biophysical, small-molecule microarray, fluorescence 635 nm, primary screen (AID 1181).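 Also: score merges 667 nm emission and signal to noise over triplicate slides.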 Conditions: higher = more signal.
Experiment [19] relates to XIP peptide (Xip251-270) binding. Kind of experiment: XIP fragment 251-270 binding compounds – biochemical, small-molecule microarray, fluorescence 635/667 nm, 0.1 µg/mL protein, primary screen (AID 1182). Conditions: fluorescent protein binding, 635 nm, higher = more signal, called active from +8 up or from −8 down.
For the next experiment, the system named is XIP peptide (Xip251-270). The experiment is described as follows: compounds binding XIP fragment 251-270 – biochemical, small-molecule microarray, fluorescence 635/667 nm, 0.5 µg/mL protein, primary screen (AID 1183). Conditions: fluorescence 635 nm, higher = more signal.

Molecules are shown by their SMILES. Calls of active or inactive are those of the source.

This passage reports z-score and composite z-score results from PubChem BioAssay.

Sequence of E3 ubiquitin-protein ligase XIAP (Homo sapiens) (P98170 whole entry, looked up, the tested form may be a part): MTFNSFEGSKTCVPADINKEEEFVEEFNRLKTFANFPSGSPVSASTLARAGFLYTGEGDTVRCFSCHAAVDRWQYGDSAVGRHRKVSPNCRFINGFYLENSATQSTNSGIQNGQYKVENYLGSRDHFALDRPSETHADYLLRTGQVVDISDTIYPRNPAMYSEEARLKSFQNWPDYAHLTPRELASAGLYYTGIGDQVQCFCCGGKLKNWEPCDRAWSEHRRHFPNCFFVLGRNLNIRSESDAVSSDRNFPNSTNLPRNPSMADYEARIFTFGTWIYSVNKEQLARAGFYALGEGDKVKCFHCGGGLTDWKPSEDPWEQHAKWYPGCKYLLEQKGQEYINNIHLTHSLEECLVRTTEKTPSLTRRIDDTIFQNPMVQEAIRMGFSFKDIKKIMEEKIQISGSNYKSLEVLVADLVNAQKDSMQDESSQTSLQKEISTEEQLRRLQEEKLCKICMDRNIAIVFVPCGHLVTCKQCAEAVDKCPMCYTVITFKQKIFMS

`COCCOC(=O)N1C(=O)[C@@]2(c3cc(C#CCNC(N)=O)ccc31)[C@H](C(=O)NC[C@H](O)c1ccccc1)[C@H]1C(=O)O[C@H](c3ccccc3)[C@H](c3ccccc3)N1[C@@H]2c1ccc(O)cc1`: the z-score in experiment [1] is 0.539; in [2] it was 0.315; in experiment [3], -0.825; in [4], 0.987; in experiment [5], -0.549; in experiment [6], 0.962 (inactive). The z-score was 0.161 in [7]; -0.29 in [8]; 0.0618 (inactive) in experiment [9]; 0.141 in experiment [10]; -0.331 (inactive) in experiment [11]; 0.751 (inactive) in experiment [12]. Also, the z-score is 0.436 (inactive) in experiment [14], -0.17 (inactive) in experiment [15], 0.316 (inactive) in experiment [16] and 1.46 in experiment [17]. In addition, the composite z-score in [13] is -0.263 (inactive); in experiment [18], 0.166; in experiment [19], 1.29 (inactive); with XIP peptide (Xip251-270), 0.178.

For `CC(C)(C)OC(=O)CC[C@@]1(C(=O)NCc2ccccc2)N=C(c2ccc(OCCCO)cc2)O[C@@H]1c1ccccc1CN=[N+]=[N-]`, the z-score in experiment [1] is 2.98; in experiment [2] it was -0.399; in experiment [3] it was 0.507; in [4] it was -1.04; in [5], 2.13; in experiment [6], 0.179 (inactive). Besides, the z-score in [7] was -1.12; in experiment [8] it was 0.236; in experiment [9], 0.392 (inactive); in experiment [10] it was -0.169; in [11], -0.986 (inactive); in experiment [12], 0.725 (inactive). In addition, the z-score is -0.496 (inactive) in experiment [14], 2.1 (inactive) in [15], 0.824 (inactive) in experiment [16] and 0.394 in [17]. The composite z-score in experiment [13] is -0.182 (inactive); in experiment [18] it was -0.227; in experiment [19] it was 1.42 (inactive); in the experiment on XIP peptide (Xip251-270), 0.733.

For the compound `Cc1ccc(S[C@]2(C(=O)NCC(C)C)CC(=O)N(C(C)C)[C@@H]2c2ccc(CO)cc2)cc1`, the z-score was 2.25 in experiment [1]; -1.49 in [2]; 0.623 in [3]; -0.954 in experiment [4]; 0.34 in experiment [5]; -0.446 (inactive) in experiment [6]. The z-score was 0.134 in [7]; 0.381 in experiment [8]; 0.443 (inactive) in experiment [9]; -0.784 in [10]; 0.225 (inactive) in experiment [11]; 1.13 (inactive) in experiment [12]. Besides, the z-score in [14] is -1.24 (inactive); in [15], 1.49 (inactive); in [16], 0.719 (inactive); in experiment [17] it was 0.687. The composite z-score in experiment [13] is -0.052 (inactive); in [18], -0.0481; in experiment [19], -0.467 (inactive); in the experiment with XIP peptide (Xip251-270), -0.284.

Take `CC(C)C(CO)N1C(=O)[C@@H]2[C@H]3C(=O)OCC=C[C@H]3OC23C=CCN(Cc2ccccc2)C(=O)[C@@H]13` (stereo not given in full): the z-score is 0.651 in experiment [1]; -0.384 in experiment [2]; 0.33 in experiment [3]; 0.0894 in experiment [4]; 0.341 in experiment [5]; 0.232 (inactive) in [6]. Further, the z-score was 0.159 in experiment [7]; 1.96 in [8]; -0.077 (inactive) in [9]; 0.25 in experiment [10]; -1.57 (inactive) in experiment [11]; 0.699 (inactive) in [12]. Further, the z-score was -0.752 (inactive) in experiment [14], 1.53 (inactive) in experiment [15], 1.03 (inactive) in experiment [16] and 0.359 in [17]. Besides, the composite z-score in [13] is -0.429 (inactive); in [18] it was 0.411; in [19], -0.433 (inactive); with XIP peptide (Xip251-270), -1.18.
